Reference: PubChem BioAssay AID1159580 (chemical genetic matrix, 2015)
Among all 5,500 compounds or so, about 2,000 (36%) were called active. Inconclusive results (about 18%) are left out. Cut-off read from the data, not from the text of the source: active = normalized growth mostly below about 0.91 (no sharp cut-off); inconclusive = no clear call, values can overlap the other calls; inactive = mostly above about 0.92. This is one part of the list.

Assay: chemical genetic growth profiling, strain panel (AID 1159580);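 note: tested at 20 µM; growth read once vehicle control cultures reached saturation at 30 °C; 1 = growth at the plate median or of vehicle wells; lower values mean less growth of the strain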
Settings: growth OD

Measured: normalized growth

COc1cc(C(=O)NCc2ccc(OCCN(C)C)cc2)cc(OC)c1OC
inactive: S. cerevisiae deletion strains, locus YJL187C, strain SWE1, active compounds read low 0.99 | S. cerevisiae deletion strains, locus YJR043C, strain POL32, active compounds read low 0.984 | S. cerevisiae deletion strains, locus YJR066W, strain TOR1, active compounds read low 0.929 | S. cerevisiae deletion strains, locus YKL009W, strain mrt4, active compounds read low 1.01 | S. cerevisiae deletion strains, locus YKL068W, active compounds read low 0.978 | S. cerevisiae deletion strains, locus YKL085W, strain MDH1 (second series), active compounds read low 0.975 | S. cerevisiae deletion strains, locus YKL085W, strain MDH1, active compounds read low 0.975 | S. cerevisiae deletion strains, locus YKL160W, strain elf1, active compounds read low 0.947 | S. cerevisiae deletion strains, locus YKL190W, strain CNB1, active compounds read low 0.986 | S. cerevisiae deletion strains, locus YKR001C, strain vps1, active compounds read low 0.983 | S. cerevisiae deletion strains, locus YKR026C, strain gcn3, active compounds read low 0.989 | S. cerevisiae deletion strains, locus YKR091W, strain srl3, active compounds read low 0.993 | S. cerevisiae deletion strains, locus YLL001W, strain dnm1, active compounds read low 1 | S. cerevisiae deletion strains, locus YLL026W, active compounds read low 1 | S. cerevisiae deletion strains, locus YLL041C, strain sdh2, active compounds read low 1 | S. cerevisiae deletion strains, locus YLR027C, strain aat2, active compounds read low 0.996 | S. cerevisiae deletion strains, locus YLR039C, strain RIC1, active compounds read low 0.954 | S. cerevisiae deletion strains, locus YLR058C, strain SHM2, active compounds read low 0.97 | S. cerevisiae deletion strains, locus YLR102C, strain apc9, active compounds read low 0.984 | S. cerevisiae deletion strains, locus YLR113W, strain HOG1, active compounds read low 0.986 | S. cerevisiae deletion strains, locus YLR221C, strain rsa3, active compounds read low 1.01 | S. cerevisiae deletion strains, locus YLR258W, strain gsy2, active compounds read low 0.999 | S. cerevisiae deletion strains, locus YLR262C, strain YPT6 (second series), active compounds read low 1.02 | S. cerevisiae deletion strains, locus YLR262C, strain YPT6, active compounds read low 0.965 | S. cerevisiae deletion strains, locus YLR268W, strain sec22, active compounds read low 0.971 | S. cerevisiae deletion strains, locus YLR320W, strain mms22, active compounds read low 0.978 | S. cerevisiae deletion strains, locus YLR330W, strain CHS5, active compounds read low 0.999 | S. cerevisiae deletion strains, locus YLR342W, strain FKS1 (second series), active compounds read low 1.07 | S. cerevisiae deletion strains, locus YLR342W, strain FKS1, active compounds read low 0.991 | S. cerevisiae deletion strains, locus YLR357W, strain rsc2, active compounds read low 0.959 | S. cerevisiae deletion strains, locus YLR370C, strain arc18, active compounds read low 0.99 | S. cerevisiae deletion strains, locus YLR371W, strain rom2, active compounds read low 0.984 | S. cerevisiae deletion strains, locus YLR384C, strain iki3, active compounds read low 1 | S. cerevisiae deletion strains, locus YLR418C, strain cdc73, active compounds read low 1.01 | S. cerevisiae deletion strains, locus YML016C, strain PPZ1, active compounds read low 0.991 | S. cerevisiae deletion strains, locus YML032C, strain rad52, active compounds read low 0.987 | S. cerevisiae deletion strains, locus YML120C, strain ndi1, active compounds read low 1.01 | S. cerevisiae deletion strains, locus YML124C, strain tub3, active compounds read low 0.982 | S. cerevisiae deletion strains, locus YMR058W, strain fet3, active compounds read low 1.02 | S. cerevisiae deletion strains, locus YMR078C, strain ctf18, active compounds read low 0.984 | S. cerevisiae deletion strains, locus YMR125W, strain sto1, active compounds read low 0.961 | S. cerevisiae deletion strains, locus YMR129W, active compounds read low 1.01 | S. cerevisiae deletion strains, locus YMR205C, strain PFK2, active compounds read low 0.992 | S. cerevisiae deletion strains, locus YMR223W, strain ubp8, active compounds read low 1.03 | S. cerevisiae deletion strains, locus YMR231W, strain pep5, active compounds read low 1 | S. cerevisiae deletion strains, locus YMR307W, strain GAS1, active compounds read low 1.05 | S. cerevisiae deletion strains, locus YNL067W, strain RPL9B, active compounds read low 0.972 | S. cerevisiae deletion strains, locus YNL071W, strain lat1, active compounds read low 0.991 | S. cerevisiae deletion strains, locus YNL183C, strain NPR1, active compounds read low 0.937 | S. cerevisiae deletion strains, locus YNL209W, strain ssb2, active compounds read low 0.988 | S. cerevisiae deletion strains, locus YNL233W, strain BNI4, active compounds read low 0.994 | S. cerevisiae deletion strains, locus YNL248C, strain rpa49, active compounds read low 0.95 | S. cerevisiae deletion strains, locus YNL250W, strain rad50, active compounds read low 0.977 | S. cerevisiae deletion strains, locus YNL271C, strain bni1, active compounds read low 0.976 | S. cerevisiae deletion strains, locus YNL298W, strain CLA4, active compounds read low 0.997 | S. cerevisiae deletion strains, locus YNL307C, strain MCK1, active compounds read low 0.98 | S. cerevisiae deletion strains, locus YNL322C, strain KRE1 (second series), active compounds read low 0.983 | S. cerevisiae deletion strains, locus YNL322C, strain KRE1, active compounds read low 0.984 | S. cerevisiae deletion strains, locus YNR049C, strain mso1, active compounds read low 1 | S. cerevisiae deletion strains, locus YNR052C, strain pop2, active compounds read low 0.988 | S. cerevisiae deletion strains, locus YOL012C, strain htz1 1.41 | S. cerevisiae deletion strains, locus YOL147C, strain pex11, active compounds read low 0.991 | S. cerevisiae deletion strains, locus YOR001W, strain rrp6, active compounds read low 1.01 | S. cerevisiae deletion strains, locus YOR061W, strain CKA2, active compounds read low 0.962 | S. cerevisiae deletion strains, locus YOR069W, strain VPS5, active compounds read low 0.997 | S. cerevisiae deletion strains, locus YOR070C, strain gyp1, active compounds read low 0.997 | S. cerevisiae deletion strains, locus YOR080W, strain dia2, active compounds read low 0.997 | S. cerevisiae deletion strains, locus YOR083W, strain WHI5, active compounds read low 0.927 | S. cerevisiae deletion strains, locus YOR106W, strain vam3, active compounds read low 0.98 | S. cerevisiae deletion strains, locus YOR136W, strain idh2, active compounds read low 0.98 | S. cerevisiae deletion strains, locus YOR144C, strain elg1, active compounds read low 0.993 | S. cerevisiae deletion strains, locus YOR184W, strain ser1, active compounds read low 0.985 | S. cerevisiae deletion strains, locus YOR231W, strain MKK1, active compounds read low 0.984 | S. cerevisiae deletion strains, locus YOR265W, strain rbl2, active compounds read low 1 | S. cerevisiae deletion strains, locus YOR270C, strain vph1, active compounds read low 0.973 | S. cerevisiae deletion strains, locus YOR290C, strain snf2, active compounds read low 0.972 | S. cerevisiae deletion strains, locus YOR316C, strain cot1, active compounds read low 0.977 | S. cerevisiae deletion strains, locus YPL051W, strain arl3, active compounds read low 0.982 | S. cerevisiae deletion strains, locus YPL055C, strain LGE1, active compounds read low 0.931 | S. cerevisiae deletion strains, locus YPL078C, strain atp4, active compounds read low 0.965 | S. cerevisiae deletion strains, locus YPL106C, strain sse1, active compounds read low 0.935 | S. cerevisiae deletion strains, locus YPL240C, strain hsp82, active compounds read low 0.995 | S. cerevisiae deletion strains, locus YPL256C, strain CLN2, active compounds read low 0.97 | S. cerevisiae deletion strains, locus YPR119W, strain clb2, active compounds read low 0.981 | S. cerevisiae deletion strains, locus YPR141C, strain kar3, active compounds read low 0.969 | S. cerevisiae deletion strains, locus YPR163C, strain tif3, active compounds read low 0.988 | S. cerevisiae deletion strains, locus YPR167C, strain met16, active compounds read low 0.994 | S. cerevisiae deletion strains, strain wtn01, active compounds read low 1 | S. cerevisiae strains, strain wild type, active compounds read low 0.979
